# In ChEMBL document CHEMBL1961873, “Compounds: GSK PKIS; Assays: Nanosyn kinase panel” (2012):
# Legend:
# [1] = molecular target: Tyrosine-protein kinase Fyn (Homo sapiens) (UniProt P06241); settings: at 1 µM
# [2] = molecular target: Tyrosine-protein kinase HCK (Homo sapiens) (UniProt P08631); settings: at 0.1 µM
# [3] = molecular target: Tyrosine-protein kinase HCK (Homo sapiens) (UniProt P08631); settings: at 1 µM
# [4] = molecular target: Insulin-like growth factor 1 receptor (Homo sapiens) (UniProt P08069); settings: at 0.1 µM
# [5] = molecular target: Insulin-like growth factor 1 receptor (Homo sapiens) (UniProt P08069); settings: at 1 µM
# [6] = molecular target: Insulin receptor (Homo sapiens) (UniProt P06213); settings: at 0.1 µM
# [7] = molecular target: Insulin receptor (Homo sapiens) (UniProt P06213); settings: at 1 µM
# [8] = molecular target: Insulin receptor-related protein (Homo sapiens) (UniProt P14616); settings: at 0.1 µM
# Sequence of Insulin receptor-related protein (Homo sapiens) (P14616 27-742 limits assumed): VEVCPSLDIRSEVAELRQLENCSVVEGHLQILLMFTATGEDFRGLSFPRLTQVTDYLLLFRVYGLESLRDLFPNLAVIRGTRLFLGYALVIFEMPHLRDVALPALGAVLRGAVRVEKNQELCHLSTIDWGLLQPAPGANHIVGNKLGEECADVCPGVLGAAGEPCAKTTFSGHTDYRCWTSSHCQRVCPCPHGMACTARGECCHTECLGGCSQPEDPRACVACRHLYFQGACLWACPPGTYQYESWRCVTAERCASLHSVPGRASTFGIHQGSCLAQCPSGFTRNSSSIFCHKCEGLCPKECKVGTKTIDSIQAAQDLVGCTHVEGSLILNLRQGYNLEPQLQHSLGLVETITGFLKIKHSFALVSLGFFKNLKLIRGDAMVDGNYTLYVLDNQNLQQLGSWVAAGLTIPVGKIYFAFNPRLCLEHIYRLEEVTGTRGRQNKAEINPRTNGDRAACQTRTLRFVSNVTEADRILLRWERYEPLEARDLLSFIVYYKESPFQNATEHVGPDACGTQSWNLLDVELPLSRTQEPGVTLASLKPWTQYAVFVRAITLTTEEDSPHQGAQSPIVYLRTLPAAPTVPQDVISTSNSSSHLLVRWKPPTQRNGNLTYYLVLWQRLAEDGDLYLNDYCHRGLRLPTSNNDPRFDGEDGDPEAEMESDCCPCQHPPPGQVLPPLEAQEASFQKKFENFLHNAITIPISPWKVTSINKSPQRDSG
# Sequence of Insulin receptor-related protein (Homo sapiens) (P14616 747-1297 limits assumed): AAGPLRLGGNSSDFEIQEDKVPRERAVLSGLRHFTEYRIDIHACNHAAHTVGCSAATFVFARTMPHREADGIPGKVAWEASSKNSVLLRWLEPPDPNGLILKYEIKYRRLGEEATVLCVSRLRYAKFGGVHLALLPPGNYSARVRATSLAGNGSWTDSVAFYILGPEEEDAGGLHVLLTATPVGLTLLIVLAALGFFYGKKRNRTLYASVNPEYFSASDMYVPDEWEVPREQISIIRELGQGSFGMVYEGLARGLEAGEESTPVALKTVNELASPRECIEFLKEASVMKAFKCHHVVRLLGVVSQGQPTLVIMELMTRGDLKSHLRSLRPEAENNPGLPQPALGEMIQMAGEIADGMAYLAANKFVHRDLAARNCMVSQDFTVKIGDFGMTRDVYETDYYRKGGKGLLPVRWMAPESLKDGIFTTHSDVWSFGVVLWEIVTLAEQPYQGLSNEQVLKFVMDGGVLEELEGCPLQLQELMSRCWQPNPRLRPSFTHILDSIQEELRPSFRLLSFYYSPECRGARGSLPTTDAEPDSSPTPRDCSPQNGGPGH
# [9] = molecular target: Insulin receptor-related protein (Homo sapiens) (UniProt P14616); settings: at 1 µM
# [10] = molecular target: T1, Tyrosine-protein kinase ITK/TSK (Homo sapiens) (UniProt Q08881); settings: at 0.1 µM
# T1 sequence (whole entry): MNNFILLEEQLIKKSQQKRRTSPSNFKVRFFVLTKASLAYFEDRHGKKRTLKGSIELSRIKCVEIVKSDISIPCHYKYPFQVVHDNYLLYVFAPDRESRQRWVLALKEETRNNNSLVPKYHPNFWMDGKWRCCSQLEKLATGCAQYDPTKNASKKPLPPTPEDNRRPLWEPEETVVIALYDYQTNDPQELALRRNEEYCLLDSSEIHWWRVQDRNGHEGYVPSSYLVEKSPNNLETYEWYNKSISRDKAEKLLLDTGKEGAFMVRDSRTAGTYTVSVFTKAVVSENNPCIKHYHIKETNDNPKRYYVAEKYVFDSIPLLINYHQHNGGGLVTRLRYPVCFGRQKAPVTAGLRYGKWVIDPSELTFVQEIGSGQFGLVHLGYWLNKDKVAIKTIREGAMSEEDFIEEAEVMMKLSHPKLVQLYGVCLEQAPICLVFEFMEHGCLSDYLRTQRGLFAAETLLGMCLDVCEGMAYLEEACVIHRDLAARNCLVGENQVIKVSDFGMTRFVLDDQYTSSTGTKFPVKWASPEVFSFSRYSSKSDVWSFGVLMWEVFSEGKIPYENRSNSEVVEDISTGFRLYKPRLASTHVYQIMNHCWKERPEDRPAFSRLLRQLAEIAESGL
# [11] = molecular target: T1, Tyrosine-protein kinase ITK/TSK (Homo sapiens); settings: at 1 µM
# [12] = molecular target: Tyrosine-protein kinase JAK1 (Homo sapiens) (UniProt P23458); settings: at 0.1 µM
# Sequence of Tyrosine-protein kinase JAK1 (Homo sapiens) (P23458 whole entry): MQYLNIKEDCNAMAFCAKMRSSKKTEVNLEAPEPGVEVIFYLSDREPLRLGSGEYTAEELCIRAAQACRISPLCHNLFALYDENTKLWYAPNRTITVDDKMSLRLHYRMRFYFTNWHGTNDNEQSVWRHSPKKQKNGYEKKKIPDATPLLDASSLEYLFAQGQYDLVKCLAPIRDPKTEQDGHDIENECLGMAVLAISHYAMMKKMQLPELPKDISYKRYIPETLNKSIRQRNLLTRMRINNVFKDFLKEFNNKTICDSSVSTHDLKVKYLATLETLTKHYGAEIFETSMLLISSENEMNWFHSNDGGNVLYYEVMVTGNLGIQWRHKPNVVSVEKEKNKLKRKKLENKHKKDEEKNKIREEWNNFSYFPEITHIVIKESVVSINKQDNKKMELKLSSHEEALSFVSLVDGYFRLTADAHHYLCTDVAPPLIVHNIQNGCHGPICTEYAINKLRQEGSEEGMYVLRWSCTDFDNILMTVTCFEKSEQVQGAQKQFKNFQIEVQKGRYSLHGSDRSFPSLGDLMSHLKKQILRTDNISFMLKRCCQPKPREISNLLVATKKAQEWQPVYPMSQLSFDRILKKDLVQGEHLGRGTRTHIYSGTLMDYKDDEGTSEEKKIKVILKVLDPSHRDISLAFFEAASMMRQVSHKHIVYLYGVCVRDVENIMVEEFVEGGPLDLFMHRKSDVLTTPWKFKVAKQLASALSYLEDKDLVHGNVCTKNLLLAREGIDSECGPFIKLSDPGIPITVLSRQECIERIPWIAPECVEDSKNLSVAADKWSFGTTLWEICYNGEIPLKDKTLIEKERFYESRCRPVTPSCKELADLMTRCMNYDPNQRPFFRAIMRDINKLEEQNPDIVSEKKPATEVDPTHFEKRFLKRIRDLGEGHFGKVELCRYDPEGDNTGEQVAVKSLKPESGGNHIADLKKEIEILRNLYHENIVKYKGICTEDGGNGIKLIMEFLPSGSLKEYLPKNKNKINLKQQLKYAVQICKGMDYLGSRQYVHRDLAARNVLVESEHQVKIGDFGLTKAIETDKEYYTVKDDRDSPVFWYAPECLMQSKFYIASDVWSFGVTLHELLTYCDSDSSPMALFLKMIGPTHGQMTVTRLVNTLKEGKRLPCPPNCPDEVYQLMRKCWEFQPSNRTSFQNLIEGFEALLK
# [13] = molecular target: Tyrosine-protein kinase JAK1 (Homo sapiens) (UniProt P23458); settings: at 1 µM
# [14] = molecular target: Tyrosine-protein kinase JAK2 (Homo sapiens) (UniProt O60674); settings: at 0.1 µM
# Sequence of Tyrosine-protein kinase JAK2 (Homo sapiens) (O60674 whole entry): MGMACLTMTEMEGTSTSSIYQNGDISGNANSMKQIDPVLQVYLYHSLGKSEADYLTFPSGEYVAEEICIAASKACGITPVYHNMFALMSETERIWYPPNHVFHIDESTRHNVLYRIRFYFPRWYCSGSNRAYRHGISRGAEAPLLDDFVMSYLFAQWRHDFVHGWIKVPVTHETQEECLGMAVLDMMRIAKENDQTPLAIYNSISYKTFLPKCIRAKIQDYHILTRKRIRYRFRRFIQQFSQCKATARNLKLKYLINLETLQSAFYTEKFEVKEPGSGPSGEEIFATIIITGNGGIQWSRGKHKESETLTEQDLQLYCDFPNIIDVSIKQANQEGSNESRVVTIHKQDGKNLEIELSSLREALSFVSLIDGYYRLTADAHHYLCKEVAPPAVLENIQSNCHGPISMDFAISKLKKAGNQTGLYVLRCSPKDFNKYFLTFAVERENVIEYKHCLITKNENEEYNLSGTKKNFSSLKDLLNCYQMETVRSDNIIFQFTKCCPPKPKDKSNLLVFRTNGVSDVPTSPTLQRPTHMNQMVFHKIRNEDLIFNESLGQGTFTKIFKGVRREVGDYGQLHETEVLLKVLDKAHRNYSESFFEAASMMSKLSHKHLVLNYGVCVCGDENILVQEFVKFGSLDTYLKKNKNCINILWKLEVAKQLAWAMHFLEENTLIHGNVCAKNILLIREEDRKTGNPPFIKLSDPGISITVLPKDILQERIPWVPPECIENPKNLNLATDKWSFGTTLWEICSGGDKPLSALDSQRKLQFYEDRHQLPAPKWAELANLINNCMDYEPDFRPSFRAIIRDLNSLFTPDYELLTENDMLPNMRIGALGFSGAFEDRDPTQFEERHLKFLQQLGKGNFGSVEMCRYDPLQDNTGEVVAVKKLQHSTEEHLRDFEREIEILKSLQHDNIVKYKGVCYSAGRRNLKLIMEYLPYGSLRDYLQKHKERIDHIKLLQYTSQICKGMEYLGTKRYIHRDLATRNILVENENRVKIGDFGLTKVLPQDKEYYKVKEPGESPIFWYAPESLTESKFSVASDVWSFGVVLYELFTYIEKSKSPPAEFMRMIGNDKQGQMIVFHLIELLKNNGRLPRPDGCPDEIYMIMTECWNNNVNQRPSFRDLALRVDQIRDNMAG
# [15] = molecular target: Tyrosine-protein kinase JAK2 (Homo sapiens) (UniProt O60674); settings: at 1 µM
# [16] = molecular target: T2, Tyrosine-protein kinase JAK3 (Homo sapiens) (UniProt P52333); settings: at 0.1 µM
# T2 sequence (whole entry): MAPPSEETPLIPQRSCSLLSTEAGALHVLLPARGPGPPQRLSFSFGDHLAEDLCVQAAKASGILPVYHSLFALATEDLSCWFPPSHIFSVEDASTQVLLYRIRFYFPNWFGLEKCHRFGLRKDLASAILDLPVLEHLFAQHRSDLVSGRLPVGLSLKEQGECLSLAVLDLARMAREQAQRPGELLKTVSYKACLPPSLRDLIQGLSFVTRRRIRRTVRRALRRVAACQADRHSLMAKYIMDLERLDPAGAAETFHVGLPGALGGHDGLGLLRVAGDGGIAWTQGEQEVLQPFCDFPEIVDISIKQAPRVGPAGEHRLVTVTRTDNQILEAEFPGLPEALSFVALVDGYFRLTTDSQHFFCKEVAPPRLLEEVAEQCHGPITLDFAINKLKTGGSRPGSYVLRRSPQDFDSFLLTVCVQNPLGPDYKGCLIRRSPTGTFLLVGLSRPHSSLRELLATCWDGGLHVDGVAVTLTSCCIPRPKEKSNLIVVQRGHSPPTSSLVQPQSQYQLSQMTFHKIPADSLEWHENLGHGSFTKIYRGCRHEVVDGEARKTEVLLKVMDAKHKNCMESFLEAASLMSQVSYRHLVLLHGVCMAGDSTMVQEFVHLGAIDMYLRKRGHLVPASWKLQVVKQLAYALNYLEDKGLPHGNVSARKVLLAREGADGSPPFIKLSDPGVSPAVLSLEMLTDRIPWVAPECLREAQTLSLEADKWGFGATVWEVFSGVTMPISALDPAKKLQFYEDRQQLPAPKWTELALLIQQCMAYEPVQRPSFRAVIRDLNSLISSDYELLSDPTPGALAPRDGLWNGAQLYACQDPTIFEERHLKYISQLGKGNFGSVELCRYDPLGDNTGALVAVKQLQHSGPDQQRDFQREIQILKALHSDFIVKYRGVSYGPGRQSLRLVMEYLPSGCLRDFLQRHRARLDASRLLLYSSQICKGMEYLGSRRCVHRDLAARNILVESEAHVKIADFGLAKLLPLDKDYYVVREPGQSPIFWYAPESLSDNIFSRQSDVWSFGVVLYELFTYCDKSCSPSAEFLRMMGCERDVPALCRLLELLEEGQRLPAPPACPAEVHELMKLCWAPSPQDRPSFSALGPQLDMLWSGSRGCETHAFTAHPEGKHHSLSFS
# [17] = molecular target: T2, Tyrosine-protein kinase JAK3 (Homo sapiens); settings: at 1 µM
# [18] = molecular target: Vascular endothelial growth factor receptor 2 (Homo sapiens) (UniProt P35968); settings: at 0.1 µM
# Sequence of Vascular endothelial growth factor receptor 2 (Homo sapiens) (P35968 whole entry): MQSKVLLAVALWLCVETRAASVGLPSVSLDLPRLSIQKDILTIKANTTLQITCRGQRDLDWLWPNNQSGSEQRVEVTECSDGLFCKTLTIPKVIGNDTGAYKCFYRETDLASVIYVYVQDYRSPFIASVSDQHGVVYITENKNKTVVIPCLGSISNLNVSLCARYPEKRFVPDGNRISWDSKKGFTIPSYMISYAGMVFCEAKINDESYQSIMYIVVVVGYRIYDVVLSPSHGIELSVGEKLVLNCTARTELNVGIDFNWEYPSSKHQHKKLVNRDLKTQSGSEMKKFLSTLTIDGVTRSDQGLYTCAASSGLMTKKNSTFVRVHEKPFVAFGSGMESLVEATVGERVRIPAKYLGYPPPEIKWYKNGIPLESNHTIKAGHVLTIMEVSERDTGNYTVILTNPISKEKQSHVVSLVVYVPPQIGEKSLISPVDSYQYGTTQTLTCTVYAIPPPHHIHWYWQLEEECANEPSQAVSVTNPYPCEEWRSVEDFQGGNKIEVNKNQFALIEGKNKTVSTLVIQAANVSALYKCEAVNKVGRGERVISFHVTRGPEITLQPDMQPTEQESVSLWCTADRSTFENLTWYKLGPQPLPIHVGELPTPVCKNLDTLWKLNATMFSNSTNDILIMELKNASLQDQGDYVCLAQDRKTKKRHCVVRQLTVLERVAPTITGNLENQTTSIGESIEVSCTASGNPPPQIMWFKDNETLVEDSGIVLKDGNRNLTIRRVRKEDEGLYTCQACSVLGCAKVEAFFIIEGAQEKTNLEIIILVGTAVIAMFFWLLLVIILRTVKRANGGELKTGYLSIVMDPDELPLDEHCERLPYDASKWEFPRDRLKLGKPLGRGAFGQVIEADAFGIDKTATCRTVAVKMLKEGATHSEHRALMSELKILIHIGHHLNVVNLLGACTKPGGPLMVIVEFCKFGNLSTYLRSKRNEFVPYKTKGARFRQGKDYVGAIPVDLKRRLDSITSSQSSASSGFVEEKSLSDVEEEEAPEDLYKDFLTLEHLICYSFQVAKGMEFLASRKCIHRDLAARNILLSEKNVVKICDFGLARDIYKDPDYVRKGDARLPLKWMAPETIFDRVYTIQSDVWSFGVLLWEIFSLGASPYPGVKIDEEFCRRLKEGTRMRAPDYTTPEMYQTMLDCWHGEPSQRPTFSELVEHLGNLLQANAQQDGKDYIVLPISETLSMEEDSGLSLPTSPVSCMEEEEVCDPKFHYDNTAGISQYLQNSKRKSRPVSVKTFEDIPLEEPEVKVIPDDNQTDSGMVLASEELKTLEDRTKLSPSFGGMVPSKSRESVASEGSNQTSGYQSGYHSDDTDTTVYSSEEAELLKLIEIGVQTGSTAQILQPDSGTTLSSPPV
# [19] = molecular target: Vascular endothelial growth factor receptor 2 (Homo sapiens) (UniProt P35968); settings: at 1 µM
# [20] = molecular target: Mast/stem cell growth factor receptor Kit (Homo sapiens) (UniProt P10721); settings: at 0.1 µM;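 also: values are mean inhibition of KIT, from the GSK PKIS dataset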
Structure (SMILES),inhibition [1],inhibition [2],inhibition [3],inhibition [4],inhibition [5],inhibition [6],inhibition [7],inhibition [8],inhibition [9],inhibition [10],inhibition [11],inhibition [12],inhibition [13],inhibition [14],inhibition [15],inhibition [16],inhibition [17],inhibition [18],inhibition [19],inhibition [20]
CCn1c(-c2nonc2N)nc2c(C#CC(C)(C)O)ncc(OC[C@@H]3CCCN3)c21,1.07%,-1.1%,1%,-4.88%,0.19%,0.85%,-1.35%,-1.3%,-0.44%,-1.58%,0.41%,0.75%,2.18%,-1.4%,-2.12%,-2.14%,0.33%,31.2%,81.3%,-1.26%
CCn1c(-c2nonc2N)nc2c(C#CCN)ncc(OCCCN)c21,-1.61%,0.79%,-3.58%,-5.07%,-6.11%,-5.48%,-4.01%,-0.39%,0.07%,0.2%,-1.36%,4.06%,13.7%,-1.01%,-1.7%,5.62%,4.64%,-3.31%,5.24%,-1.96%
NS(=O)(=O)c1ccc(N/C=C2\C(=O)Nc3ccc4ncsc4c32)cc1,9.66%,9.53%,28.9%,16%,19.4%,0.99%,11.7%,0.69%,4.17%,1.17%,8.24%,5.09%,26.8%,1.74%,11.1%,6.45%,54.4%,43.8%,75.3%,50%
CCn1c(-c2nonc2N)nc2c(C#CC(C)(C)O)nc(O[C@@H](CN)c3ccccc3)cc21,25%,0.41%,14.1%,-2.18%,-0.35%,1.17%,1.91%,-1.87%,-2.16%,0.11%,0.91%,-1.37%,4.4%,-0.3%,0.78%,0.59%,3.54%,86.8%,75.4%,-1.5%
COc1cc(C=NNc2ncnc3c2cnn3Cc2ccccc2)ccc1O,4.87%,3.29%,33.7%,-3.54%,-1.6%,-3.1%,–,-3.04%,-4.41%,-1.61%,0.65%,-5.07%,3.34%,-1.56%,-0.04%,0.38%,3.71%,-1.08%,12.2%,-5.78%
COc1cc2c(cc1Nc1nc(Nc3ccsc3C(N)=O)c3cc[nH]c3n1)N(C(=O)CN(C)C)CCC2,6.09%,14%,16.6%,99.3%,101%,102%,99.9%,95.7%,97.3%,-1.24%,0.88%,3.36%,1.85%,3.45%,-0.28%,-2.19%,-1.7%,1.27%,5.32%,–
CCn1c(-c2nonc2N)nc2c(C#CC(C)(C)O)ncc(OCC3CCNCC3)c21,2.15%,2.07%,5.41%,-3.92%,-4.46%,2.75%,1.72%,2.1%,2.17%,-2.28%,-1.96%,4.7%,12.5%,0.61%,1.31%,-4.99%,-3.39%,34.8%,71.2%,4.46%
Cc1cc(-c2ccco2)cc(C)c1/C=C/c1cncc(-c2nn[nH]n2)c1,1.98%,1.62%,3.34%,-1.5%,1.06%,0.61%,0.42%,1.36%,-0.21%,-0.49%,0.9%,-0.35%,3.09%,0%,-0.44%,-1.94%,0.31%,-2.08%,-0.14%,-0.86%
Nc1nonc1-c1nc2cnccc2n1C1CCCCC1,4.39%,-1%,0.66%,-3.43%,-0.98%,-0.54%,-0.22%,-2.35%,-3.62%,-0.34%,0.48%,-2.62%,2.81%,-0.95%,-0.41%,-0.04%,3.98%,6.99%,46.3%,-1.47%
Fc1ccc(-c2ncn(C3CCNCC3)c2-c2ccnc(Oc3ccccc3)n2)cc1,-3.36%,2.11%,1.98%,–,-4.15%,2.42%,3.05%,0.57%,0.22%,-3.91%,-3.42%,1.24%,-0.07%,-0.28%,-0.02%,-6.39%,-5.72%,4.3%,6.72%,0.89%
NS(=O)(=O)c1ccc(-c2ccc3c(NC(=O)C4CC4)n[nH]c3c2)cc1,2.42%,4.22%,9.28%,0.89%,1.61%,1.23%,2.43%,3.82%,2.73%,1.9%,6.67%,1.47%,-1.13%,1.06%,2.65%,-0.06%,2.45%,3.61%,8.35%,3.61%
NC(=O)c1sc(-n2cnc3cc(C(F)(F)F)ccc32)cc1OCc1ccccc1Br,7.58%,2.82%,0.29%,-2.64%,0.95%,0.33%,1.77%,1.13%,-0.33%,-0.64%,1.42%,5.27%,5.31%,0.93%,-0.32%,-1.17%,0.71%,1.59%,4.43%,-1.21%
COc1cccc(-n2ncc3c(N/N=C/c4ccncc4)ncnc32)c1,73.8%,15.7%,59.2%,4.62%,4.88%,6.46%,7.36%,1.64%,5.33%,1.63%,5.47%,5.43%,15.3%,2.01%,13.5%,-0.96%,10.6%,28.8%,69.2%,13.5%
COc1cccc(COc2cc(-n3cnc4ccccc43)sc2C(N)=O)c1,2.15%,-1.32%,-0.98%,-3.85%,-1.64%,-3.2%,0.19%,-0.6%,-1.17%,-2.19%,0.54%,-1.14%,0.01%,-1.09%,-2.1%,-1.45%,-1.13%,-3.84%,3.07%,0.16%
